Entries with a potency or affinity are not part of this list. A number with no mark means an inactive call. No rule for the calls is given here.
tested on: not listed separately; assay: A549 cell cytotoxicity, dose response, cytotoxicity control, plate reader, cherry-pick, antagonist series (AID 743412); settings: series mostly up to 26 µM; activity change, negative = cytotoxicity: at the top concentration;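 also: 0% = neutral control wells and -100% = positive control wells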

Compared with Cc1ccc(S(=O)(=O)N2[C@@H](CO)CO[C@H]2CC(=O)OCc2ccccc2)cc1, COc1ccc(N(CC(=O)NCc2cccs2)S(=O)(=O)c2ccc(C(C)=O)cc2)cc1 is lower in “activity change, negative = cytotoxicity” value: 75.5% for the first, -5.5% for the second.

In the case of N#C[C@H]1[C@@H](c2ccc(C3=CCCCC3)cc2)[C@H](CO)N1C(=O)c1ccccn1, the “activity change, negative = cytotoxicity” value is reported as 13.3%.

tested on: not listed separately; assay: toxicity toward HepG2 liver cells – cell-based, plate reader, cherry-pick, antagonist series, cytotoxicity control, dose response (AID 743416); settings: series mostly up to 26 µM; activity change, negative = cytotoxicity: at the top concentration;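 also: 0% = neutral control wells and -100% = positive control wells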

First: CSc1nnc(NC(=O)c2ccc3c(c2)OCO3)s1
Second: O=C(Nc1ccc(Cl)cc1Cl)c1ccc2c(c1)OCCO2
The “activity change, negative = cytotoxicity” value of the first is lower: -8.43% for the first, -0.349% for the second.

First: CCOc1ccc(-c2ccc(SCC)nn2)cc1
Second: CCOc1ccc(-c2cnc3ccccc3n2)cc1
The “activity change, negative = cytotoxicity” value of the first is lower: 2.84% for the first, 3.49% for the second.

First: CCOc1ccc(-n2cc(-c3ccccc3)c3c(N4CCOCC4)ncnc32)cc1
Second: COc1ccc(Nc2ncc(F)c(N3CCOCC3)n2)cc1
The “activity change, negative = cytotoxicity” value of the first is higher: -0.305% for the first, -9.75% for the second.

Going from O=C(c1ccccc1)N1CCSc2sccc2C1=O to O=C(Nc1ccc(Cl)cc1)Nc1ccccc1C(=O)O, the “activity change, negative = cytotoxicity” value falls from -4.22% to -9.12%.

Going from COc1ccc(-n2cc(C(=O)c3ccccc3O)cn2)cc1 to CCOc1ccc(C(=O)NCCc2ccccc2)cc1, the “activity change, negative = cytotoxicity” value rises from -1.9% to 3.32%.

First: CC1CCN(c2ccc(-c3cccs3)nn2)CC1
Second: c1ccc(-c2cn3c4c(sc3n2)CCCC4)cc1
The “activity change, negative = cytotoxicity” value of the first is higher: 92.2% for the first, -11.1% for the second.

Going from COc1ccc(-n2ncc3c(N(C)C4CCCCC4)ncnc32)cc1 to COc1ccc(S(=O)(=O)N(C)C[C@@H]2OCCCC[C@H](C)Oc3ccc(NS(=O)(=O)c4ccc(Cl)cc4)cc3C(=O)N([C@@H](C)CO)C[C@@H]2C)cc1, the “activity change, negative = cytotoxicity” value falls from -5.47% to -9.74%.

First: COc1ccc(S(=O)(=O)Nc2ccc3c(c2)C(=O)N([C@@H](C)CO)C[C@@H](C)[C@H](CN(C)C(=O)Nc2cccc4ccccc24)OCCCC[C@H](C)O3)cc1
Second: C[C@H](CO)N1C[C@H](C)[C@H](CN(C)C(=O)Nc2cccc3ccccc23)OCCCC[C@H](C)Oc2ccc(NC(=O)c3ccccc3)cc2C1=O
The “activity change, negative = cytotoxicity” value of the first is higher: 3.69% for the first, -24.7% for the second.

First: O=C(Nc1ccc(Cl)cc1)Nc1cccc(C(=O)O)c1
Second: COc1cccc(NC(=O)Nc2cccc(C(=O)O)c2)c1
The “activity change, negative = cytotoxicity” value of the first is higher: 5.5% for the first, -0.858% for the second.

Compared with Cc1cccc(-c2ccc([C@H]3[C@@H](CO)N4CCCCN(C(=O)c5ccncc5)C[C@@H]34)cc2)c1, COCC(=O)N1CCCCN2[C@H](CO)[C@H](c3ccc(-c4cccc(C)c4)cc3)[C@@H]2C1 is lower in “activity change, negative = cytotoxicity” value: -1.09% for the first, -7.42% for the second.

Going from COCCn1c(C)cc(C(=O)CSc2nnc3ccccn23)c1C to Cc1cc(C(=O)CSc2nnc3ccccn23)c(C)n1-c1ccccc1, the “activity change, negative = cytotoxicity” value falls from 3.49% to -6.55%.

Compared with CN(C)c1cccc(C(=O)Nc2nc3ccccc3[nH]2)c1, Cc1ccc2nc(-c3ccc(NC(=O)C4CCCO4)cc3)[nH]c2c1 (stereo not drawn) is higher in “activity change, negative = cytotoxicity” value: -25.3% for the first, -2.44% for the second.

First: COc1cc(SC)ccc1C(=O)Nc1nc(C)cs1
Second: COc1ccccc1N/C=C/c1onc(C)c1[N+](=O)[O-]
The “activity change, negative = cytotoxicity” value of the first is higher: 5.63% for the first, -3.14% for the second.

Compared with Cc1ccnc(NC(=O)CCC(=O)c2cccs2)c1, O=C(COc1ccc2c(c1)CCC2)Nc1ccccn1 is higher in “activity change, negative = cytotoxicity” value: -2.27% for the first, 10.2% for the second.

Compared with CN(C)S(=O)(=O)c1cccc(NC(=O)COc2ccccc2C(=O)Nc2ccccc2)c1, COc1ccccc1N(Cc1ccccc1)S(=O)(=O)c1cccc(C(=O)Nc2cc(C)ccn2)c1 is lower in “activity change, negative = cytotoxicity” value: -2.23% for the first, -2.36% for the second.

Compared with O=C(COC(=O)c1ccccc1C(=O)c1ccc(Cl)c([N+](=O)[O-])c1)NC1CC1, CCCNC(=O)COC(=O)c1ccccc1C(=O)c1ccc(Cl)c([N+](=O)[O-])c1 is higher in “activity change, negative = cytotoxicity” value: -22% for the first, -16.6% for the second.

Going from CCc1ccc2oc(-c3ccc(N)cc3)nc2c1 to Cc1ccc(S(=O)(=O)N(C)C[C@H]2Oc3c(cccc3N(C)C)C(=O)N([C@@H](C)CO)C[C@@H]2C)cc1, the “activity change, negative = cytotoxicity” value rises from -6.37% to 9.89%.

With C[C@@H]1CN([C@@H](C)CO)C(=O)c2cccc(NC(=O)Nc3ccc(C(F)(F)F)cc3)c2O[C@@H]1CN(C)C(=O)Nc1cccc2ccccc12 the “activity change, negative = cytotoxicity” value was -12.8%.

Going from CO[C@@H]1CN(C)C(=O)c2cc(NC(C)=O)ccc2OC[C@@H](C)N(Cc2ccc(F)cc2)C[C@@H]1C to N#C[C@@H]1[C@H](c2ccc(C#CC3CCCCC3)cc2)[C@@H](CO)N1S(=O)(=O)c1ccccc1, the “activity change, negative = cytotoxicity” value falls from 3.39% [at 23.5 µM] to -152% [at 23.5 µM].

target: Melanocortin receptor 4 (Homo sapiens) (UniProt P32245); assay: blockade of melanocortin 4 receptor signaling – cell-based, plate reader, cherry pick, counter-screen for LGR2 antagonist project, dose response (AID 743444); settings: MC4R-expressing cells, antagonist mode; series mostly up to 35 µM; activity change, negative = inhibition: at the top concentration

Compared with Cc1ccc(S(=O)(=O)N2[C@@H](CO)CO[C@H]2CC(=O)OCc2ccccc2)cc1, COc1ccc(N(CC(=O)NCc2cccs2)S(=O)(=O)c2ccc(C(C)=O)cc2)cc1 is higher in “activity change, negative = inhibition” value: 31.3% for the first, 52.5% for the second.

With N#C[C@H]1[C@@H](c2ccc(C3=CCCCC3)cc2)[C@H](CO)N1C(=O)c1ccccn1 the “activity change, negative = inhibition” value was -6.03%.

— PubChem BioAssay
